Source: PubChem (several laboratories)
Peg3 prom inh – reduces Peg3 promoter-driven luciferase expression in HeLa; hit rate 1.7% among 360,000; HeLa PEG-Prom luciferase reporter, luminescence, overnight; inhibition, % at 20 µM; AID 588405;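 active means inhibition of at least 50% at 20 µM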
HIF-2a block – HIF-2a inhibition. 786-0 RCC cells HIF-2a reporter, luciferase luminescence, overnight. hit rate 0.72% among 360,000. inhibition, % at 18.8 µM;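 active means inhibition of the luminescence signal of 40% or more relative to plate controls, in a single-dose primary screen at 18.75 µM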
EBV LMP1 NFkB – Epstein-Barr LMP1 NF-kappaB reporter inhibition | LMP1-induced NF-kappaB luciferase reporter cells, luminescence | inhibition, % at 12.5 µM | hit rate 0.69% among 350,000 | AID 504558; in the data active means inhibition above about 41%;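 further: 0% = neutral control wells and 100% = reference inhibitor control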
TWEAK Fn14 block – TWEAK-Fn14 signaling inhibition | AID 1159606 | inhibition, % at 10 µM | TWEAK-stimulated Fn14 reporter cells, luciferase luminescence, 8 h | hit rate 2% among 360,000; in the data active means inhibition above about 50%
TROY signal inh – TROY signaling inhibition; Q293 LMP1-TROYcd NF-kB luciferase reporter, 4 h; inhibition, % at 10 µM; hit rate 0.98% among 360,000; AID 1347056;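 active means compounds whose plate-normalised and pattern-corrected inhibition of the luciferase reporter signal at the single screening dose is 50% or more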
TRPM1 prom inh – inhibitors of MITF-driven TRPM1 promoter in melanoma cells; inhibition, % at 12.5 µM; hit rate 0.83% among 330,000; SK-MEL-5 TRPM1 promoter luciferase, 24 h;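 active means mean inhibition across replicates of 60% or more, whatever share of single replicates reaches that level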
Mdm2 MdmX conf – confirmation of inhibitors of human Mdm2/MdmX interaction, set 2; shares compounds with HIF-2a block; SaOS-2 split-luciferase Mdm2/MdmX complementation, luminescence; inhibition, % at 8 µM; hit rate 99% among 740; AID 504601;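 active means mean inhibition of the luminescence signal across two replicates at or above 26 percent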
Target sequence (O15151 whole entry, looked up): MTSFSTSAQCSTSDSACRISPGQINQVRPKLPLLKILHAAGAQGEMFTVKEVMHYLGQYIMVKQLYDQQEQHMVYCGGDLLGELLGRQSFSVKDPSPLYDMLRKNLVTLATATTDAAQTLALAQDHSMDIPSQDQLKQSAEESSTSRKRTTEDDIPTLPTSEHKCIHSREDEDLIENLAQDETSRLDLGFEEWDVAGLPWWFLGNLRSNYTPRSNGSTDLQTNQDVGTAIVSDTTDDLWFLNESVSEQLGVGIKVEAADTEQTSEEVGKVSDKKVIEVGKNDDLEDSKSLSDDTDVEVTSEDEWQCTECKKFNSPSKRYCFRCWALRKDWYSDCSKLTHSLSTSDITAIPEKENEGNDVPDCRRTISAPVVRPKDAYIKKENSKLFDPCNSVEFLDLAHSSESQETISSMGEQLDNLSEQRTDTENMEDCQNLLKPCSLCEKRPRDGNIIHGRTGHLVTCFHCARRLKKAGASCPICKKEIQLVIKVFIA
Target sequence (Q00987 whole entry, looked up): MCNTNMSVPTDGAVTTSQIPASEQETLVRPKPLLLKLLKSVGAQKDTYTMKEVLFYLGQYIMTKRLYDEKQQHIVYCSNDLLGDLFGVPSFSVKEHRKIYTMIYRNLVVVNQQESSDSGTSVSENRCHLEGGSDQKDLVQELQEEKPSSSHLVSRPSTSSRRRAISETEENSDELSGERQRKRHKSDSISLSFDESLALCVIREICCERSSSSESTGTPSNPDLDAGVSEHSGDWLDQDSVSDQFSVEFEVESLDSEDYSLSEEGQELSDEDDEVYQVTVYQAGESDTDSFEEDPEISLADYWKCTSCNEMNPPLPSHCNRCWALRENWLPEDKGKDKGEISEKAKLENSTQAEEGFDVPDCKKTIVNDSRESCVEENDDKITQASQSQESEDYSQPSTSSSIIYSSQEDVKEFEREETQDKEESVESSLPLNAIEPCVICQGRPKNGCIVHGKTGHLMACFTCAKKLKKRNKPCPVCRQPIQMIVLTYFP
HIF-2a conf – HIF-2a inhibition, single concentration confirmation | 786-0 RCC cells, HIF-2a luciferase reporter luminescence, overnight | AID 651580 | hit rate 56% among 1,800 | shares compounds with HIF-2a block | inhibition, % at 18.8 µM;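 active means mean inhibition across four replicates of at least 40 percent at the single tested concentration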
HIF-1a counter – HIF-1a inhibition counter-screen for HIF-2a hits | shares compounds with HIF-2a block | MiaPaCa-2 HIF-1a luciferase reporter, desferoxamine, overnight | inhibition, % at 18.8 µM | hit rate 72% among 1,800 | AID 651589;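 active means mean inhibition of the reporter signal across four replicates at the single tested dose of 50% or more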
* marks the source's active call; other numbers are inactive results; / = not tested or not shown; ! = not confirmed by another sample. Rows were chosen to be rich in hits. Some 4% of all compounds tested hit in one or more screens of this group.

SMILES | Peg3 prom inh | HIF-2a block | EBV LMP1 NFkB | TWEAK Fn14 block | TROY signal inh | TRPM1 prom inh | HIF-2a conf | HIF-1a counter | others
C=C(C(=O)c1ccccc1)C(NC(C)(C)C)c1ccccc1 (stereo not drawn) | 104.4* | 85.4* | 90.7* | 96.4* | 18.8 | 99.2* | 98.3* | 105.4*
O=C(N/N=C/c1ccccc1)c1ccc(OCc2ccccc2)cc1 | -6.2 | -35.7 | -4.3 | -9.7 | -30.1 | -6.1 | / | /
Cc1ccc(C(=O)Nc2ccc(N3CCCCC3)cc2)cc1 | -318.6 | -228.7 | -27.9 | 13.0 | -35.8 | -101.2 | / | /
O=c1c(Cl)c(Cl)cnn1Cc1nnc(-c2ccccc2Br)o1 | 106.4* | 96.0* | -106.6 | 92.0* | 64.4* | 94.5* | 73.4* | 106.3* | Mdm2 MdmX conf=101.0*
CC(C)c1ccc(O)c(=O)cc1 | 12.4 | -0.1 | / | 11.7 | 6.1 | / | / | /
COc1ccc(C(=O)Nc2ccc(OCC(F)(F)C(F)F)c(C(F)(F)F)c2)cc1OC | 23.8 | -1.2 | -29.1 | -1.5 | 32.4 | -3.5 | / | /
O=C(CN1CCc2ccccc2C1)Nc1ccccc1F | 0.4 | 8.6 | -16.0 | 9.6 | 0.5 | 3.0 | / | /
Cc1ccc(NC2=C/C(=N\S(=O)(=O)c3cccs3)c3ccccc3C2=O)c(C)c1 | 110.9* | 70.6* | 95.0* | 94.8* | 69.2* | 104.9* | / | / | Mdm2 MdmX conf=100.7*
Cc1csc2c(N3CCN(C(=O)Nc4ccccc4)CC3)ncnc12 | -5.0 | -21.8 | 14.7 | -3.0 | -6.4 | -9.4 | / | /
COc1ccc(-c2csc(C3=C(O)CN(Cc4ccc(Cl)cc4)C3=N)n2)cc1OC | 28.4 | -8.9 | 12.8 | -10.1 | 15.6 | 1.4 | / | /
CNc1nc(SCc2ccc(C)cc2)nc2c1CCCC2 | -59.4 | -99.2 | 1.7 | -41.9 | -20.8 | -12.4 | / | /
COc1ccc(OC)c(Nc2ncnc3c2cnn3-c2ccccc2)c1 | -93.3 | -138.1 | -3.7 | -1.3 | -18.4 | -19.8 | / | /
C=C(C)[C@@H]1C2=CC(C(=O)OC)=C(C[C@H](C(=C)C)[C@H]3O[C@H]3C3=C[C@H]1OC3=O)O2 | 103.0* | 87.8* | / | 72.1* | 2.1 | / | 89.1* | 106.4*
C/C=C/c1cccc(-c2nc(C(=O)NC3Cc4ccccc4C3)cc3c2[C@@H](CCO)N(C(C)=O)C3)c1 | / | 7.0 | / | 1.0 | 6.1 | / | / | /
CCC(C)c1ccc(NC(=S)NC(C)C2CCCO2)cc1 (stereo not drawn) | -28.6 | -83.3 | -6.7 | -3.4 | -23.0 | -13.6 | / | /
COc1ccc(C[C@H](N)C(=O)N[C@H]2[C@@H](O)[C@H](n3cnc4c(N(C)C)ncnc43)O[C@@H]2CO)cc1 | 102.3* | 94.9* | -21.1 | 93.3* | 2.9 | 108.6* | 94.9* | 105.1* | Mdm2 MdmX conf=103.0*
CCOC(=O)C(CC)(CC)C(=O)/C=C/c1ccc(Br)cc1 | 74.7* | 58.2* | -13.0 | 39.2 | -9.1 | 15.2 | 26.3 | 106.0*
COc1cc2nc(CN3CCN(S(=O)(=O)c4cc(C)ccc4C)CC3)[nH]c(=O)c2cc1OC | 31.3 | 20.3 | -9.7 | -11.6 | 5.2 | 7.0 | / | /
Cc1nc2ccccc2n1-c1nc(-c2ccco2)cc(C(F)(F)F)n1 | 71.9* | 45.9* | -89.6 | 42.9 | -21.7 | 75.5* | 32.0 | 80.1*
Cc1ccc(N(CCC#N)C(=O)CCl)cc1C | 46.5 | 33.4 | 1.8 | 56.0* | 2.9 | 33.7 | / | / | Mdm2 MdmX conf=102.7*
Nc1nc2ccc(S(=O)(=O)c3ccc4nc(N)sc4c3)cc2s1 | 13.1 | 47.7* | -8.2 | -6.2 | 19.7 | -1.6 | 40.6* | -20.2
C=CCCc1ccc(C#N)c(SCc2c(C(=O)OCC)c3cc(OC(C)=O)c(Br)cc3n2C)n1 | 27.4 | 6.1 | 8.3 | 47.0 | 9.9 | 24.7 | / | /
Cc1ccc(Cl)cc1NC1=C/C(=N\S(=O)(=O)c2cccs2)c2ccccc2C1=O | 109.6* | 89.7* | 59.5*! | 99.7* | 70.6* | 89.5* | / | / | Mdm2 MdmX conf=102.0*
O=C(CCl)Nc1ccc(-c2ccccc2)cc1 | 104.4* | 15.4 | 10.7 | 32.1 | -41.8 | 65.1* | / | / | Mdm2 MdmX conf=102.2*
